In the supplement of paper PMC8728848:
The entries come from a sample that favours the strongest signals as a whole.

What was measured:
Assay in all cases: glycan array binding signal (z-score within array); higher = stronger binding
Settings in all cases: glycan notation: IUPAC condensed, linker removed
[1] = biological target: Fuc(a1-2)Gal(b1-4)GlcNAc(b1-2)Man(a1-3)[Fuc(a1-2)Gal(b1-4)GlcNAc(b1-2)Man(a1-6)]Man(b1-4)GlcNAc(b1-4)[Fuc(a1-6)]GlcNAc
Summary of the method: (§1)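 Columns mapping to the same glycan were averaged after glycan names were converted to IUPAC-condensed notation. The data come from 3228 arrays in the Consortium for Functional Glycomics database, limited to those with an available protein sequence. Binding is reported as a within-array Z-score averaged across arrays of one protein sequence and across linkers.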

[2] = biological target: Fuc(a1-2)Gal(b1-4)[Fuc(a1-3)]GlcNAc(b1-2)[Fuc(a1-2)Gal(b1-4)[Fuc(a1-3)]GlcNAc(b1-4)]Man(a1-3)[Fuc(a1-2)Gal(b1-4)[Fuc(a1-3)]GlcNAc(b1-2)Man(a1-6)]Man(b1-4)GlcNAc(b1-4)GlcNAc
Summary of the method: as §1

[3] = biological target: Fuc(a1-3)[Gal3S(b1-4)]GlcNAc
Summary of the method: as §1

[4] = biological target: Fuc(a1-3)[Gal3S(b1-4)]GlcNAc6S
Summary of the method: as §1

[5] = biological target: Fuc(a1-3)[GalNAc(b1-4)]GlcNAc
Summary of the method: as §1

Gal(a1-3)Gal(b1-3)GlcNAc = biological target: Gal(a1-3)Gal(b1-3)GlcNAc
Summary of the method: as §1

[6] = biological target: Gal(a1-3)Gal(b1-3)GlcNAc(b1-2)Man(a1-3)[Gal(a1-3)Gal(b1-3)GlcNAc(b1-2)Man(a1-6)]Man(b1-4)GlcNAc(b1-4)GlcNAc
Summary of the method: as §1

[7] = biological target: Gal(a1-3)Gal(b1-3)GlcNAc(b1-3)GalNAc
Summary of the method: as §1

Gal(a1-4)GlcNAc = biological target: Gal(a1-4)GlcNAc
Summary of the method: as §1

Gal(b1-2)Gal = biological target: Gal(b1-2)Gal
Summary of the method: as §1

[8] = biological target: Gal(b1-3)GlcNAc(a1-6)Gal(b1-4)GlcNAc
Summary of the method: as §1

[9] = biological target: Gal(b1-3)GlcNAc(b1-2)Man(a1-3)[Gal(b1-3)GlcNAc(b1-2)Man(a1-6)]Man(b1-4)GlcNAc(b1-4)GlcNAc
Summary of the method: as §1

[10] = biological target: Gal(b1-3)GlcNAc(b1-3)Gal(b1-4)GlcNAc(b1-2)Man(a1-3)[Gal(b1-3)GlcNAc(b1-3)Gal(b1-4)GlcNAc(b1-2)Man(a1-6)]Man(b1-4)GlcNAc(b1-4)GlcNAc
Summary of the method: as §1

[11] = biological target: Gal(b1-3)GlcNAc(b1-3)GalNAc
Summary of the method: as §1

[12] = biological target: Gal(b1-4)GlcNAc(b1-2)Man(a1-3)Man(b1-4)GlcNAc(b1-4)GlcNAc
Summary of the method: as §1

[13] = biological target: Gal(b1-4)GlcNAc(b1-2)Man(a1-3)[Man(a1-6)]Man(b1-4)GlcNAc(b1-4)GlcNAc
Summary of the method: as §1

[14] = biological target: Gal(b1-4)GlcNAc(b1-2)[Gal(b1-4)GlcNAc(b1-4)]Man(a1-3)[GlcNAc(b1-4)][Gal(b1-4)GlcNAc(b1-2)Man(a1-6)]Man(b1-4)GlcNAc(b1-4)GlcNAc
Summary of the method: as §1

[15] = biological target: Gal(b1-4)GlcNAc(b1-3)Gal(b1-4)GlcNAc(b1-2)Man(a1-3)[Gal(b1-4)GlcNAc(b1-3)Gal(b1-4)GlcNAc(b1-2)Man(a1-6)]Man(b1-4)GlcNAc(b1-4)GlcNAc
Summary of the method: as §1

[16] = biological target: Gal(b1-4)GlcNAc(b1-3)Gal(b1-4)GlcNAc(b1-2)[Gal(b1-4)GlcNAc(b1-3)Gal(b1-4)GlcNAc(b1-6)]Man(a1-6)[Gal(b1-4)GlcNAc(b1-3)Gal(b1-4)GlcNAc(b1-2)Man(a1-3)]Man(b1-4)GlcNAc(b1-4)GlcNAc
Summary of the method: as §1

[17] = biological target: GalNAc(a1-3)GalNAc(b1-3)Gal(a1-4)Gal(b1-4)GlcNAc
Summary of the method: as §1

GalNAc(b1-4)Gal(b1-4)Glc = biological target: GalNAc(b1-4)Gal(b1-4)Glc
Summary of the method: as §1

[18] = biological target: GalNAc(b1-4)GlcNAc(b1-3)GalNAc(b1-4)GlcNAc
Summary of the method: as §1

GalNAc(b1-4)GlcNAc6S = biological target: GalNAc(b1-4)GlcNAc6S
Summary of the method: as §1

GalNAc3S(b1-4)GlcNAc3S = biological target: GalNAc3S(b1-4)GlcNAc3S
Summary of the method: as §1

Glc(a1-4)Glc = biological target: Glc(a1-4)Glc
Summary of the method: as §1

[19] = biological target: Glc(a1-4)Glc(a1-4)Glc(a1-4)Glc
Summary of the method: as §1

[20] = biological target: GlcNAc(b1-3)Gal(b1-3)GalNAc
Summary of the method: as §1

[21] = biological target: GlcNAc(b1-3)Gal(b1-4)GlcNAc(b1-2)Man(a1-3)[GlcNAc(b1-3)Gal(b1-4)GlcNAc(b1-2)Man(a1-6)]Man(b1-4)GlcNAc(b1-4)GlcNAc
Summary of the method: as §1

[22] = biological target: GlcNAc(b1-3)Gal(b1-4)GlcNAc(b1-3)Gal(b1-4)GlcNAc(b1-2)[GlcNAc(b1-3)Gal(b1-4)GlcNAc(b1-3)Gal(b1-4)GlcNAc(b1-6)]Man(a1-6)[GlcNAc(b1-3)Gal(b1-4)GlcNAc(b1-3)Gal(b1-4)GlcNAc(b1-2)Man(a1-3)]Man(b1-4)GlcNAc(b1-4)[Fuc(a1-6)]GlcNAc
Summary of the method: as §1

[23] = biological target: GlcNAc(b1-3)Gal(b1-4)GlcNAc(b1-3)[GlcNAc(b1-3)Gal(b1-4)GlcNAc(b1-3)]GalNAc
Summary of the method: as §1

B1: SAOUHSC 00176 (Staphylococcus aureus) (protein)
chain: MSKILKCITLAVVMLLIVTACGPNRSKEDIDKALNKDNSKDKPNQLTMWVDGDKQMAFYKKITDQYTKKTGIKVKLVNIGQNDQLENISLDAPAGKGPDIFFLAHDNTGSAYLQGLAAEIKLSKDELKGFNKQALKAMNYDNKQLALPAIVETTALFYNKKLVKNAPQTLEEVEANAAKLTDSKKKQYGMLFDAKNFYFNYPFLFGNDDYIFKKNGSEYDIHQLGLNSKHVVKNAERLQKWYDKGYLPKAATHDVMIGLFKEGKVGQFVTGPWNINEYQETFGKDLGVTTLPTDGGKPMKPFLGVRGWYLSEYSKHKYWAKDLMLYITSKDTLQKYTDEMSEITGRVDVKSSNPNLKVFEKQARHAEPMPNIPEMRQVWEPMGNASIFISNGKNPKQALDEATNDITQNIKILHPSQNDKKGD
- glycan array binding signal (z-score) [1]: 0.688
- glycan array binding signal (z-score) [2]: 0.546
- glycan array binding signal (z-score) [3]: -0.097
- glycan array binding signal (z-score) [4]: -0.175
- glycan array binding signal (z-score) [5]: -0.119
- glycan array binding signal (z-score) (Gal(a1-3)Gal(b1-3)GlcNAc): -0.106
- glycan array binding signal (z-score) [6]: 0.584
- glycan array binding signal (z-score) [7]: -0.107
- glycan array binding signal (z-score) (Gal(a1-4)GlcNAc): -0.034
- glycan array binding signal (z-score) (Gal(b1-2)Gal): -0.068
- glycan array binding signal (z-score) [8]: -0.122
- glycan array binding signal (z-score) [9]: 1.06
- glycan array binding signal (z-score) [10]: -0.007
- glycan array binding signal (z-score) [11]: -0.105
- glycan array binding signal (z-score) [12]: -0.068
- glycan array binding signal (z-score) [13]: 1.03
- glycan array binding signal (z-score) [14]: 0
- glycan array binding signal (z-score) [15]: 0.017
- glycan array binding signal (z-score) [16]: 0.619
- glycan array binding signal (z-score) [17]: -0.027
- glycan array binding signal (z-score) (GalNAc(b1-4)Gal(b1-4)Glc): 0.067
- glycan array binding signal (z-score) [18]: -0.092
- glycan array binding signal (z-score) (GalNAc(b1-4)GlcNAc6S): -0.057
- glycan array binding signal (z-score) (GalNAc3S(b1-4)GlcNAc3S): -0.084
- glycan array binding signal (z-score) (Glc(a1-4)Glc): 4.5
- glycan array binding signal (z-score) [19]: 23.6
- glycan array binding signal (z-score) [20]: -0.061
- glycan array binding signal (z-score) [21]: -0.101
- glycan array binding signal (z-score) [22]: -0.059
- glycan array binding signal (z-score) [23]: -0.02
